Source: PubChem
Lassa entry inh = inhibitors of Lassa virus binding or cell entry. Lassa virus pseudotype entry inhibition, cell reporter. Potency, µM (top dose mostly 37.9 µM), for inactives: at the highest dose activity change, negative = inhibition, hits mostly inhibitors. actives 1.2% (n = 300,000); calls by dose curve; tested in HEK293 cells; further: potency means the concentration at half of the fitted maximal effect; nearly all actives have a fitted effect of over 50% in size
HCMV inh = human cytomegalovirus inhibition; HFF cells, HCMV-luciferase reporter, 72 h; stronger effect = lower value; activity change, negative = inhibition, % at 57.5 µM; actives 4.5% (n = 410,000); AID 1259415; in the data active means activity change below about -60%; inconclusive means no clear call, values can overlap the other calls; inactive means above about -39%
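Two compound doses tested in HFFs infected with HCMV-luciferase, MOI 1 PFU/cell, 72 h at 37C. Lysate luminescence read with OneGlo; data normalized against buffer-only and 10uM Salinomycin inhibitor controls.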
HCV inh = blocks hepatitis C virus; Huh7.5.1 HCVcc-Cre infection, luciferase reporter, 44 h; Potency, µM (doses to about 41.8 µM), for inactives: at the top dose activity change, negative = inhibition, actives largely listed as inhibitors; actives 3.4% (n = 340,000); active means well fitted inhibition curve with a large enough effect; inconclusive means small, poorly fitted or top-dose-only effect, or another doubt; inactive means no such curve, though single readings can be large or run the other way; further: potency means the concentration at half of the fitted maximal effect
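After 44 h co-culture of compound, cells and HCVcc-Cre (~0.5 moi), substrate is added for 15 min at room temperature and luciferase measured over 15 sec. Cells were seeded at 1,000/well and pre-cultured 4 h.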
FMDV antiviral = antivirals against foot and mouth disease virus; FMDV antiviral cell-based qHTS; Potency, µM (series often up to 57.9 µM), for inactives: top-dose activity change, negative = inhibition, usual class: inhibitors; actives 1.2% (n = 410,000); AID 1159524; calls by dose curve; tested in HEK293T cells; further: read-out not given here; potency means the concentration at half of the fitted maximal effect; nearly all actives have a fitted effect of over 45% in size
MARV entry inh = Marburg virus entry inhibition; Marburg virus pseudotyped entry inhibition, cell reporter; Potency, µM (highest dose often 37.8 µM), inactives show top-dose activity change, negative = inhibition, actives largely listed as inhibitors; actives 1.8% (n = 300,000); AID 540276; calls by dose curve; tested in HEK293 cells; further: potency means the concentration at half of the fitted maximal effect
Numbers without * were called inactive; ? = inconclusive; . = no result shown; + = active, no number; ! = repeats disagree; [ ] = another dose, or the depositor's remark. The list is not random: actives were taken first. Their share in the collection is about 7.9%. On the % scale 0 is the no-effect control and ±100 the full control effect.

SMILES	Lassa entry inh	HCMV inh	HCV inh	FMDV antiviral	MARV entry inh
NC(=O)c1sc2nc3c(c(-c4cccs4)c2c1N)CCCCC3	4%	-86*	-3%	?	-6%
COc1ccc(-c2oc(NC(C)=O)c(C#N)c2-c2ccc(OC)cc2)cc1	7%	23	-16%	-11%	-1%
COCC(=O)Nc1cc(C(=O)N2CC3(C)CC2CC(C)(C)C3)c2c(c1)nc(-c1ccncc1)n2C (stereo not drawn)	.	.	.	0%	.
COc1ccccc1C1CN(CC(=O)NCC2OCCc3ccccc32)Cc2ccccc2O1 (stereo not drawn)	.	.	.	-6%	.
CCOC(=O)N1CCN(C(=O)c2ccc3c(c2)ncn3C2CCCC2)CC1	5%	-62*	22%	.	0%
COc1cc(OC)cc(C(=O)Nc2nc(-c3nnn(-c4ccc(F)c(Cl)c4)c3C)ns2)c1	-11%[46.1 µM]	-94*	.	-25%	.
O=C1C(Cl)=C(Nc2ccc(O)cc2)C(=O)c2ccccc21	4.5µM*	-99*	?	32µM*	?
Cc1cc(C(=O)Nc2cccc(NC(=O)c3ccco3)c2)ccc1[N+](=O)[O-]	-27%[46.1 µM]	-82*	?	2%	12%[46.1 µM]
CN1CCN(C(=O)C2CCN(S(=O)(=O)c3ccc4c(c3)oc(=O)n4C)CC2)CC1	5%	56	8%	-26%	0%
CN(CCO)C(=O)c1cn(C2CCN(Cc3c(F)cccc3Cl)CC2)nn1	.	.	.	-11%	.
O=C(Nc1nnc(-c2ccco2)o1)c1ccc([N+](=O)[O-])s1	?	-38	8.9µM*	21%	?
CCc1c(C)c2ccc(O)c(CN3CCN(c4ccccc4)CC3)c2oc1=O	?	-61*	.	?	?
Cc1c(Cl)cccc1NC(=O)c1ccc2nc(C(C)C)oc2c1	9%[46.1 µM]	17	.	?	.
CCSc1ncc(Cl)c(C(=O)Nc2c(C(=O)Nc3ccc(Cl)cc3)oc3ccccc23)n1	1%[46.1 µM]	-6	.	-17%	?
Nc1cc2c(cc1[N+](=O)[O-])-c1ccccc1C2=NO	?	-68*	?	10%	?
O=c1oc2c(O)c(O)cc3c(=O)oc4c(O)c(O)cc1c4c23	?	.	-8%[8.37 µM]	-24%	4.1µM*
Cc1onc(-c2ccccc2Cl)c1C(=O)Nc1ccccc1C(N)=O	-5%	-35	-29%	11µM*	-19%
CCN(C(=O)c1ccc(C(=O)N(CC)c2ccccc2C)cc1)c1ccccc1C	9%[46.1 µM]	-4	.	-1%	.
CCn1c(=O)c2cc(C(=O)NC(C)C)sc2c2ccccc21	.	78	?	-15%	.
Cc1cc(C)c2cc3c(N)c(C(=O)N4CCc5ccccc5C4)sc3nc2c1	6%	2	?	.	0%
CCOC(=O)C1=C(CN2CCN(c3ccccc3)CC2)NC(=O)NC1c1ccc(C)cc1 (stereo not drawn)	-7%[46.1 µM]	2	.	-15%	16%[46.1 µM]
Cc1cc(C(=O)NCC2CCC3(CCN(Cc4ccc5ccccc5c4)CC3)O2)n(C)n1 (stereo not drawn)	.	.	.	-29%	.
CCn1c(=O)c2cc(C(=O)NCCCN(C)Cc3ccccc3)sc2c2ccccc21	19%[46.1 µM]	-70*	.	-28%	?
c1ccc(Nc2ccc(NCCc3c[nH]c4ccccc34)cc2)cc1	.	25	.	.	.
Cn1c(=O)c2c(nc(Br)n2CC(=O)C23CC4CC(CC(C4)C2)C3)n(C)c1=O	?	-32	?	?	18µM*
SMILES	Lassa entry inh	HCMV inh	HCV inh	FMDV antiviral	MARV entry inh
C#C[C@]1(O)CC[C@H]2[C@H]3CCC4=Cc5oncc5C[C@]4(C)[C@@H]3CC[C@]21C	.	.	.	-30%	21µM*
O=C(c1ccc(F)cc1)N1CCC(c2ccccc2)C1 (stereo not drawn)	-8%	43	4%	36%	-14%[46.1 µM]
Cc1ccccc1NS(=O)(=O)c1cc(C(=O)NCc2ccco2)ccc1C	1.6µM*	-30	?	8%	-7%
CCOc1ccc(-c2nnc(-c3cccs3)o2)cc1	?	48	?	-51%	?
N/C(=N\OC(=O)c1ccccc1Cl)c1ccccn1	2.1µM*	25	21%	-89%	?
CC(C)[C@H]1C(=O)O[C@H](C(C)C)C(=O)N(C)[C@@H](C(C)C)C(=O)O[C@H](C(C)C)C(=O)N(C)[C@@H](C(C)C)C(=O)O[C@H](C(C)C)C(=O)N1C	.	.	?	11µM*	.
